From the supplement of paper PMC10127200
Counter-ions that a name gives are not always drawn.

Key:
Experiment in all cases: Euclidean distance of Cell Painting phenotypic profile (signed KS, 77 features) to DMSO centroid (dimensionless distance); 5 or 10 uM (library dependent); higher = stronger phenotypic change vs DMSO (phenoactivity)
Settings in all cases: 48 h
786-O = test system: 786-O
Summary of the method: (§1)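 Stained cells were imaged confocally at 20X with 9 fields per well, after 48 h of exposure to library compounds at 10 or 5 uM (set by library; 0.1% DMSO final). The cells were five cancer lines and a healthy fibroblast line. From the images, Harmony extracted 77 features, each expressed as a signed Kolmogorov-Smirnov statistic relative to same-plate vehicle wells. Phenoactivity is measured as Euclidean distance to the median vehicle profile, using plate-position-corrected, correlation-weighted profiles averaged across replicates at the top dose.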

A549 = test system: A549
Summary of the method: as §1

DU145 = test system: DU145
Summary of the method: as §1

FB = test system: FB
Summary of the method: as §1

HEPG2 = test system: HEPG2
Summary of the method: as §1

OVCAR4 = test system: OVCAR4
Summary of the method: as §1

| Compound | Euclidean distance (786-O) | Euclidean distance (A549) | Euclidean distance (DU145) | Euclidean distance (FB) | Euclidean distance (HEPG2) | Euclidean distance (OVCAR4) |
| --- | --- | --- | --- | --- | --- | --- |
| CO/N=C(\C(=O)N[C@@H]1C(=O)N2C(C(=O)O)=C(CSc3nc(=O)c(O)nn3C)CS[C@H]12)c1csc(N)n1 [Ceftriaxone Sodium Trihydrate] | 1.01 | 0.779 | 1.23 | 0.836 | 0.792 | 0.926 |
| Cc1ccc(S(=O)(=O)Cc2nc(-c3ccc(C(=O)NCc4cccnc4)cc3)oc2C)cc1 | 3.04 | 2.65 | 2.6 | 1.11 | 1.68 | 2.14 |
| COC(=O)c1ccc2c(c1)NC(=O)/C2=C(\Nc1ccc(N(C)C(=O)CN2CCN(C)CC2)cc1)c1ccccc1 [Nintedanib (BIBF 1120)] | 3.7 | 4.29 | 2.53 | 4.05 | 2.66 | 3.01 |
| C[C@H]1c2cccc(O)c2C(=O)C2=C(O)[C@]3(O)C(=O)C(C(N)=O)=C(O)[C@@H](N(C)C)[C@@H]3[C@@H](O)[C@@H]21 [Doxycycline monohydrate] | 0.783 | 0.495 | 1.01 | 0.929 | 0.637 | 0.672 |
| CC12CC3CC(C)(C1)CC(N)(C3)C2 [Memantine HCl] | 1.1 | 0.654 | 1.66 | 1.03 | 1.95 | 1.51 |
| CC(=O)Nc1ccccc1 [Acetanilide] | 0.827 | 0.504 | 0.799 | 0.893 | 0.768 | 1.34 |
| COc1cc(Nc2c(C#N)cnc3cc(OCCCN4CCN(C)CC4)c(OC)cc23)c(Cl)cc1Cl [Bosutinib (SKI-606)] | 3.85 | 3.56 | 2.93 | 3.66 | 3.22 | 4.14 |
| O=C1NC(=O)/C(=C/c2ccc3nccc(-c4ccncc4)c3c2)S1 | 1.74 | 2.75 | 2 | 1.86 | 0.698 | 2.91 |
| Cc1cc(=O)oc2cc(O)ccc12 [4-Methylumbelliferone (4-MU)] | 0.739 | 0.856 | 0.979 | 0.746 | 0.603 | 0.95 |
| O=C(Nc1ccc(-c2ccnc(Nc3ccc(N4CCOCC4)cc3)n2)cc1)C1CCCN1 (centres undefined) | 0.834 | 1.49 | 1.24 | 1.52 | 1.48 | 0.844 |
| CO[C@H]1C[C@@H]2CC[C@@H](C)[C@@](O)(O2)C(=O)C(=O)N2CCCC[C@H]2C(=O)O[C@H]([C@H](C)C[C@@H]2CC[C@@H](O)[C@H](OC)C2)CC(=O)[C@H](C)/C=C(\C)[C@@H](O)[C@@H](OC)C(=O)[C@H](C)C[C@H](C)/C=C/C=C/C=C/1C [Rapamycin (Sirolimus)] | 2.74 | 1.97 | 1.21 | 3.07 | 1.86 | 2.1 |
| Cc1cc(C(C)(C)C)cc(C)c1CC1=NCCN1 [Xylometazoline HCl] | 0.708 | 0.547 | 0.707 | 0.795 | 0.707 | 0.903 |
| Cn1cc(C2=C(c3ccc(Cl)cc3Cl)C(=O)NC2=O)c2ccccc21 | 1.92 | 0.949 | 1.79 | 1.57 | 1.08 | 1.01 |
| COc1cc2c(cc1OC)CN(CCc1ccc(NC(=O)c3cc(OC)c(OC)cc3NC(=O)c3cnc4ccccc4c3)cc1)CC2 [Tariquidar] | 0.987 | 1.26 | 1 | 1.17 | 0.844 | 1.04 |
| C[C@H]1COC2=C1C(=O)C(=O)c1c2ccc2c1CCCC2(C)C [Cryptotanshinone] | 1.53 | 2.51 | 1.48 | 1.17 | 1.25 | 1.31 |
| O=c1oc2ccccc2c(O)c1Cc1c(O)c2ccccc2oc1=O [Dicoumarol] | 0.633 | 0.618 | 0.712 | 0.872 | 0.701 | 0.783 |
| COc1cc2nccc(Oc3ccc(NC(=O)Nc4cc(C)on4)c(Cl)c3)c2cc1OC [Tivozanib (AV-951)] | 2.03 | 2.81 | 1.83 | 2.67 | 2.21 | 2.39 |
| O=C(NOC[C@H](O)CO)c1ccc(F)c(F)c1Nc1ccc(I)cc1F | 3.1 | 2.57 | 3.66 | 3.5 | 2.03 | 2.63 |
| CC(=O)OCC[N+](C)(C)C [Acetylcholine Chloride] | 1.02 | 0.848 | 1.22 | 1 | 0.549 | 1.13 |
| NCCNc1ccc(NCCN)c2c1C(=O)c1ccncc1C2=O [Pixantrone Maleate] | 4.41 | 3.32 | 3.46 | 4.14 | 4.48 | 3.49 |

| Compound | Euclidean distance (786-O) | Euclidean distance (A549) | Euclidean distance (DU145) | Euclidean distance (FB) | Euclidean distance (HEPG2) | Euclidean distance (OVCAR4) |
| --- | --- | --- | --- | --- | --- | --- |
| O=C(Nc1ccccc1Br)N[C@@H]1CCN(c2ccc(C(F)(F)F)cn2)C1 | 0.896 | 0.999 | 0.688 | 0.9 | 0.544 | 1.21 |
| O=C(Cc1cccc(OC(F)(F)F)c1)Nc1ccc(CCCCc2nnc(NC(=O)Cc3ccccn3)s2)nn1 | 2.27 | 2.41 | 1.99 | 3.38 | 2.75 | 2.28 |
| CCCC(=O)O[C@]1(C(=O)COC(C)=O)CC[C@H]2[C@@H]3C[C@H](F)C4=CC(=O)C=C[C@]4(C)[C@@]3(F)[C@@H](O)C[C@@]21C [Difluprednate] | 1.73 | 2.5 | 2.59 | 1.74 | 0.695 | 1.82 |
| C/C=C\c1ccc(O)c(OC)c1 [Isoeugenol] | 0.776 | 0.444 | 1.07 | 0.672 | 0.417 | 0.903 |
| CCC(=O)NS(=O)(=O)c1ccc(-c2c(-c3ccccc3)noc2C)cc1 [Parecoxib] | 0.575 | 0.57 | 0.471 | 1.11 | 0.593 | 0.719 |
| N#CC(=C(/N)Sc1ccccc1N)/C(C#N)=C(\N)Sc1ccccc1N | 1.54 | 1.18 | 0.907 | 1.57 | 1.81 | 1.48 |
| CCC(=O)O[C@]1(C(=O)CCl)[C@@H](C)C[C@H]2[C@@H]3CCC4=CC(=O)C=C[C@]4(C)[C@@]3(F)[C@@H](O)C[C@@]21C [Clobetasol propionate] | 1.31 | 2.17 | 2.55 | 2.08 | 0.79 | 1.96 |
| CN1CC(=O)N2[C@H](c3ccc4c(c3)OCO4)c3[nH]c4ccccc4c3C[C@@H]2C1=O [Tadalafil] | 1.16 | 0.906 | 0.404 | 0.948 | 0.78 | 1.22 |
| O=C(O[C@@H]1Cc2c(O)cc(O)cc2O[C@@H]1c1ccc(O)c(O)c1)c1cc(O)c(O)c(O)c1 [(-)-Epicatechin gallate] | 1.61 | 0.725 | 1.16 | 1.3 | 0.724 | 0.782 |
| N[C@@H]1CCCC[C@H]1N.O=C([O-])C(=O)[O-].[Pt+2] [Eloxatin] | 3.84 | 3.01 | 1.15 | 3.29 | 2.14 | 3.55 |
| CNC(=O)c1cccc(-c2ccc3c(N4CCOC[C@@H]4C)nc(N4CCOC[C@@H]4C)nc3n2)c1 | 4 | 3.14 | 2.52 | 4.98 | 4.09 | 4.15 |
| CN(C)c1ccc2c(c1)Sc1cc(N(C)C)ccc1N2 [TRx0237 (LMTX) mesylate] | 2.79 | 3.35 | 2.69 | 3.38 | 2.95 | 2.88 |
| Cn1cc(-c2nc(N[C@@H]3CCCC[C@@H]3N)c(F)c3c2C(=O)NC3)cn1 | 2.54 | 2.93 | 2.88 | 2.99 | 1.85 | 2.99 |
| Cc1noc(NS(=O)(=O)c2ccc(N)cc2)c1C [Sulfisoxazole] | 1.32 | 0.853 | 1.02 | 0.984 | 0.555 | 1.26 |
| C[C@@H](O[C@H]1OCCN(Cc2nn(P(=O)(O)O)c(=O)[nH]2)[C@H]1c1ccc(F)cc1)c1cc(C(F)(F)F)cc(C(F)(F)F)c1 [Fosaprepitant dimeglumine salt] | 1.86 | 1.37 | 1.18 | 1.21 | 1.4 | 0.995 |
| Cc1nnc(NS(=O)(=O)c2ccc(N)cc2)s1 [Sulfamethizole] | 1.54 | 0.798 | 1.76 | 0.908 | 0.498 | 1.11 |
| COC1=CC(c2cc3ccccc3[nH]2)=N/C1=C\c1[nH]c(C)cc1C [Obatoclax Mesylate (GX15-070)] | 4.8 | 4.59 | 2.78 | 4.82 | 3.8 | 3.71 |
| CN1CCC(=C2c3ccccc3CCc3sccc32)CC1 [Pizotifen Malate] | 1.65 | 1.87 | 2.14 | 2.2 | 1.73 | 1.29 |
| CCCCc1oc2ccccc2c1C(=O)c1cc(I)c(OCCN(CC)CC)c(I)c1 [Amiodarone HCl] | 1.56 | 1.84 | 2.02 | 1.95 | 2.01 | 2.4 |
